Screening results: PubChem, National Center for Advancing Translational Sciences (NCATS)
IMPase Li inh – cell-permeable IMPase inhibitors with lithium potentiation. 210,000 tested, 0.35% active. AID 1457. CHO-M1 cells, IP1 TR-FRET (IP-One), carbachol + lithium. Potency, µM (titrated, usually from 59.4 µM), without a hit: at the top dose activity, negative = IMPase inhibition, most hits filed as inhibitors; active = well fitted inhibition curve with a large enough effect; inconclusive = small, poorly fitted or top-dose-only effect; inactive = no such curve, though single readings can be large or run the other way;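 note: IP1 builds up when IMPase is blocked and the TR-FRET signal falls; potency is the fitted concentration of half-maximal effect; plate controls were basal vehicle for no effect and high inhibitor control for full effect; nearly all actives have a fitted effect of over 50% in size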
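Concentration–response in CHO-M1 cells, lithium-potentiated; 30 min at 37C. IP1 detected by competitive TR-FRET after 10 min lysis at RT. Hill-fitted AC50.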
ALDH1A1 block – ALDH1A1 (human) enzyme inhibition; P00352; Purified ALDH1A1, NADH fluorescence, propionaldehyde substrate; Potency, µM (series often up to 75.3 µM), inactives show at the top dose activity, negative = inhibition, hits mostly inhibitors; 220,000 tested, 7.3% active;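 note: potency is the fitted concentration of half-maximal effect; plate controls were no enzyme wells and a reference inhibitor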
IMPase cell inh – cell-permeable inhibitors of inositol monophosphatase (IMPase). AID 901. CHO-M1 cells, IP1 accumulation, HTRF TR-FRET ratio. 120,000 tested, under 10 active. inhibition (IP1 accumulation), % at 46.1 µM. P97697; active = well fitted curve in the direction sought with a large enough effect in the signal ratio, not every such curve was filed as active; inconclusive = small, poorly fitted or top-dose-only effect, or a change in a side signal; inactive = no such curve, though single readings can be large or run the other way; the % refers to the signal ratio;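 note: cells stimulated with carbachol in lithium chloride buffer; plate controls were DMSO basal wells for no effect and reference inhibitor wells for full effect; higher means more IMPase inhibition seen as more IP1 and lower FRET ratio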
Target sequence (P97697 whole entry, looked up): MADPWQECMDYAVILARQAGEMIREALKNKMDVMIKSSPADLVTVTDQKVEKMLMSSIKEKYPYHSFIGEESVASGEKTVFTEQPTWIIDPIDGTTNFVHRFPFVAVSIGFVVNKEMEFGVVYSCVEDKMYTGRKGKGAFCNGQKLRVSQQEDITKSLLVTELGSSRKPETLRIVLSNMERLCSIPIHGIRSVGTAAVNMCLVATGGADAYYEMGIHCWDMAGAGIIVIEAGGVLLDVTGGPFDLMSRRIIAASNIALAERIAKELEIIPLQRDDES
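Cellular IMPase inhibition is scored as a rise in cytosolic IP1, detected by competitive TR-FRET between d2-labelled IP1 and a europium anti-IP1 antibody. M1-expressing CHO cells were stimulated with carbachol for 30 min at 37C, with lithium (50 mM LiCl) present in the buffer.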
PNC inhibitor – blocks assembly of the perinucleolar compartment; activity change (PNC), negative = inhibition, % at 10 µM; AID 2417; PC3M PTB-GFP, PNC prevalence imaging, 16 h; active compounds read low; 140,000 tested, 3.1% active;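 active = readout at or below -70, meaning at least 70% loss of cells showing the perinucleolar compartment, a nuclear body marking cancer cells; inconclusive = readout between -30 and a set limit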;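 note: plate controls were DMSO wells for no effect and camptothecin positive control wells for full effect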
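Compounds are pinned in duplicate onto adhered PC3M cells stably expressing GFP-tagged PTB and incubated 16 h at 37 C. Cells are then fixed, nuclei stained with Hoechst, and PNC-positive cells counted.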
HPGD inh – HPGD (human) dehydrogenase inhibition; 150,000 tested, 4.3% active; P15428; Potency, µM, for the others: top-dose activity change, negative = inhibition, actives largely listed as inhibitors; purified HPGD, NADH fluorescence kinetic, PGE2 substrate; AID 894; note: potency is the fitted concentration of half-maximal effect
Target sequence (P15428 whole entry, looked up): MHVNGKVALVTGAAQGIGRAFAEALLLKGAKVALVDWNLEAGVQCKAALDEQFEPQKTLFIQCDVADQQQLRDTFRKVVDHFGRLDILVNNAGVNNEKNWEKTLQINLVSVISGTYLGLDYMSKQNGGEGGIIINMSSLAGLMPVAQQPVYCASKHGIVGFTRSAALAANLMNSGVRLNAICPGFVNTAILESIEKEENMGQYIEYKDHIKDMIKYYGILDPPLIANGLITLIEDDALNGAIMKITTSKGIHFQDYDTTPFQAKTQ
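NADH formation kinetics: reaction with 30 uM PGE2 and 1 mM NAD+ (final), 20 nM enzyme, Tris-HCl pH 8 with Tween 20, after 15 min compound preincubation at room temperature. Fluorescence change, last versus first of five reads.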
Starred values were filed as active, the others as inactive; ? = inconclusive; nt = no result given; [ ] = remark or other dose. An excerpt weighted towards active compounds, which were near 11% of everything screened. Unless noted, calls come from the whole dose curve; as a rule, active = well fitted inhibition curve with a large enough effect (not every such curve was filed as active); inconclusive = small, poorly fitted or top-dose-only effect, or another doubt; inactive = no such curve, though single readings can be large or run the other way. Unless noted, % is set by controls: 0 for no effect and ±100 for the full control effect.

SMILES	IMPase Li inh	ALDH1A1 block	IMPase cell inh	PNC inhibitor	HPGD inh
O=C(CSc1ccc(-c2ccccn2)nn1)N1CCc2ccccc21	-3%	18µM*	nt	nt	nt
N#C/C(=C\c1c(N2CCCCCC2)nc2ccccn2c1=O)C(=O)NCc1ccco1	nt	13µM*	nt	nt	nt
O=C(CSC1=NCCS1)Nc1ccc(S(=O)(=O)NC2CCCCC2)cc1	14%[38.3 µM]	?	6	-1	16µM*
COCCCn1c(SCc2cccc(C(F)(F)F)c2)nc2cc(OC)c(OC)cc2c1=N	7%[38.3 µM]	?	11	-106*	?
CCC(=O)N1N=C(c2ccc(NS(C)(=O)=O)cc2)CC1c1ccc(N(C)C)cc1 (configuration not stated)	-10%	-10%	nt	nt	nt
CN(C)C1CCN(C(=O)c2ccc(-n3c(=O)c(=O)[nH]c4ccccc43)cc2)C1 (configuration not stated)	nt	9%	nt	nt	-7%
Cc1ccc(SCc2ccc(C(=O)Nc3ccccc3C(=O)NC(C)C)cc2)cc1	nt	3%	-19	-87*	nt
CC(C)(C)c1csc(N/N=C/c2cccnc2)n1	0%	25µM*	nt	nt	nt
CCCNC(=O)OC[C@@H]1O[C@H](CCO/N=C\C[C@H]2C=C[C@H](OC(C)=O)[C@@H](COC(C)=O)O2)C=C[C@@H]1Oc1ccc(OC)cc1	nt	-3%[13.5 µM]	nt	nt	nt
CCOc1cccc(-c2nnc(SCC(=O)Nc3cc(OC)cc(OC)c3)n2N)c1	25µM*	-10%	-5	?	17%
CCc1ccc(-n2nc3ccc(NC(=O)c4cc5ccccc5o4)cc3n2)cc1	nt	nt	-2	nt	nt
COc1cc(CC(=O)N(c2ccccc2)c2nc(C)cs2)cc(OC)c1OC	-1%	2%	nt	nt	nt
COC(=O)c1ccccc1NC(=O)CSCC(=O)Nc1ccc(F)cc1	9%[38.3 µM]	-7%	2	14	-6%
O=C(NCc1cccnc1)C(=O)NCC1OCCCN1S(=O)(=O)c1ccccc1 (configuration not stated)	-6%	?	nt	-13	0%
CCOc1ccc(NC(=S)NNC(=O)c2cc(Br)ccc2Cl)cc1	2%	13µM*	nt	nt	nt
O=[N+]([O-])c1ccc(C(=S)N2CCN(c3ccc(F)cc3)CC2)cc1	18%	10µM*	nt	nt	nt
CC1CCN(C(=S)Nc2ccc3nc4n(c(=O)c3c2)CCCCC4)CC1	2%	?	4	?	13µM*
CCOc1ccc(C(=O)NCCc2ccc3c(c2)OCCO3)cc1	-1%	12%	nt	nt	nt
COC(=O)c1c(N)sc(C(=O)N2CCOCC2)c1C	-3%[38.3 µM]	?	-7	?	-8%
Cc1c(NC(=S)N/N=C/C=C/c2ccc([N+](=O)[O-])cc2)c(=O)n(-c2ccccc2)n1C	-3%	-11%	nt	-109*	-14%
O=S(=O)(Nc1ccc(Cl)cc1)c1ccc(N2CCOCC2)c(NC(=S)NC2CC2)c1	3%	8.9µM*	nt	nt	nt
Cc1ccc(S(=O)(=O)C2(C(=O)N3CCCC(C)C3)CC2)cc1 (configuration not stated)	-7%[38.3 µM]	1%	8	53	25µM*
COc1ccc2c(c1)-c1nc(NC(=O)c3ccco3)sc1CC2	2%	?	nt	3	-23%
Cc1c(C(=O)Nc2ccc(Cl)cc2)c2ccccn2c1CCc1ccncc1	-6%	?	-3	-85*	?
CC(c1ccc(C(C)(C)C)cc1)S(=O)CC(O)CO (configuration not stated)	-10%	4%	nt	-112*	-4%
SMILES	IMPase Li inh	ALDH1A1 block	IMPase cell inh	PNC inhibitor	HPGD inh
O=C(c1ccc2ccccc2c1)C1CCCN(C(=O)c2noc3c2CCCC3)C1 (configuration not stated)	24%	14µM*	nt	nt	nt
CC(O)c1nc2ccccc2n1CC(=O)Nc1ccc2c(c1)OCCO2 (configuration not stated)	-3%	4%	nt	nt	nt
O=C(O)c1cccc(Cn2c(Cl)c(/C=N/NC(=O)c3cccc(O)c3)sc2=O)c1	nt	-1%	nt	nt	nt
O=C(Nc1nc(-c2cccs2)cs1)c1cccc(S(=O)(=O)N2CCCCC2)c1	17%[38.3 µM]	1%	8	-27	-14%
O=C(Nc1ccc2oc(-c3ccc4ccccc4c3)nc2c1)c1cc(Cl)ccc1Cl	nt	nt	-2	nt	nt
NCCC[C@@H](CC(=O)N[C@@H]1CCCC[C@H]1C(=O)N[C@H](CC(=O)N[C@@H](CCC(=O)O)CC(=O)O)Cc1c[nH]c2ccccc12)NC(=O)C[C@H](Cc1c[nH]c2ccccc12)NC(=O)[C@@H]1CCCC[C@H]1N	12%	?	nt	nt	-12%
COc1ccccc1CNC(=O)CCS(=O)(=O)c1cccc2nonc12	34%[38.3 µM]	18µM*	-5	-22	-14%
c1ccc(Cn2ncc3c2ncn2c(-c4ccncc4)nnc32)cc1	-21%[38.3 µM]	2%	7	1	-20%
COC(=O)c1ccc(CSc2nc3ccc(S(=O)(=O)N4CCOCC4)cc3[nH]2)cc1	11%	-4%	11	?	28µM*
C[C@H]1OC(=O)CC[C@@H]2[C@]1(C)CCC1[C@@]2(C)CC[C@@]2(C)C3CC(C)(C)CC[C@]3(CO)CC[C@]12C (some centres not stated)	-4%	4%	nt	nt	-4%
O=C(NNc1nc2ccccc2s1)c1ccc(F)cc1	-2%	-12%	nt	-23	-11%
CC(C)COc1cccc(C(=O)NC(=S)Nc2cccc(NC(=O)c3ccccc3Cl)c2)c1	2%	10µM*	-4	3	-7%
C/C(Cc1ccccc1)=N\NC(=O)c1ccc(F)cc1	-3%	?	nt	85	-16%
Cn1ccnc1SCC(=O)Nc1sccc1C#N	-2%[38.3 µM]	25µM*	-1	64	-15%
CCCOc1ccc(C(=O)C(CN2CCCC2)c2ccccc2)cc1 (configuration not stated)	18%	-7%	nt	-113*	-3%
CCOc1ccc(N=CC2=C(O)CC(C)(C)CC2=O)cc1	-5%[38.3 µM]	14µM*	-7	-21	-7%
Cc1ccc(-n2c(/C=C/c3c(C)n(C)c4ccccc34)nc3ccccc3c2=O)cc1	nt	nt	-5	nt	nt
CC(=O)Nc1cccc(Oc2ncnc3scc(-c4ccc(C)cc4)c23)c1	19%	?	15	-83*	28µM*
COc1ccc2[nH]cc(CCNc3cc(-c4ccccc4C(F)(F)F)ncn3)c2c1	14%	-8%	nt	nt	-8%
Cc1cc(C)nc(-n2nc(C)cc2Nc2ccccc2)n1	36%[38.3 µM]	?	5	-23	-6%
COc1ccc(C(=O)c2oc3ccccc3c2NC(=O)COc2c(C)cc(C)cc2C)cc1	nt	nt	-1	nt	nt
CCCNS(=O)(=O)c1ccc(OCC(=O)N2CCN(c3ccccc3)CC2)cc1	3%	4%	nt	nt	nt
COc1ccc(S(=O)(=O)Nc2nc3c(s2)CCCC3)cc1	-5%	?	nt	nt	nt
COc1ccc(OC)c(-n2c(=S)[nH]c3c(sc(=S)n3-c3ccccc3)c2=O)c1	-5%	-2%	nt	nt	nt
NC(=O)C1CCN(C2CC(=O)N(Cc3cccs3)C2=O)CC1 (configuration not stated)	15%[38.3 µM]	?	2	-19	5%
CCN1CCN(C(c2ccc(OC)cc2)C(O)C(=O)c2c[nH]c3ccccc23)CC1 (configuration not stated)	-9%[38.3 µM]	-4%	0	49	4%
CC1(C)OCC(CSC2=C(SCC3COC(C)(C)O3)C(=O)c3ncccc3C2=O)O1 (configuration not stated)	49%	2.5µM*	nt	nt	3.5µM*
